# Assay results from PubChem BioAssay (Tox21).
# Inconclusive results are not listed. Entries that show only a call come without a potency. Calls of active or inactive are those of the source. The call rests on the fitted dose curve; in most records, active means well fitted cell-killing curve with a large enough effect in the repeat runs; inconclusive means weak or mixed curves; inactive means flat fitted curve, though single readings scatter.
# Assay: qHTS assay to identify small molecule antagonists of the estrogen related receptor (ERR) signaling pathway - cell viability counter screen (AID 1224818);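 further: viability measured after 17.5 h of compound exposure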
# Conditions: ERR reporter cell line viability counter screen; series mostly up to 46.1 µM
# In short: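 In the same ERR cell assay, compound-treated wells (17.5 h, 37 C) were multiplexed with a fluorogenic viability reagent, CellTiter-Fluor, read after 30 min to flag cytotoxic substances.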
# Potency means the concentration at half of the fitted maximal effect.
row,SMILES,Potency
1,CSC(=N)N,inactive
2,CCCC[C@@]1(C2CCCC2)Cc2cc(OCC(=O)O)c(Cl)c(Cl)c2C1=O,inactive
3,Nc1ncnc2c1ncn2C1CCCC1,inactive
4,CCCOC(=O)c1c(-c2ccccc2)nc(CC)c(C(=O)SCC)c1CCC,inactive
5,CN[C@H](CC(=O)O)C(=O)O,inactive
6,NC(=O)C(=O)O,inactive
7,CCCCCCCC/C=C\CCCCCCCC(=O)NCCc1ccc(O)c(O)c1,inactive
8,N#C/C(=C\c1ccc(O)c(O)c1)C(=O)NCCc1ccccc1,inactive
9,CC(=O)[C@H]1CCC2C3CC=C4C[C@@H](OS(=O)(=O)O)CC[C@]4(C)C3CC[C@@]21C (stereo not given in full),inactive
10,CC1(C)CCC=[N+]1[O-],inactive
11,OC1(c2ccc(Cl)cc2)CCN(Cc2c[nH]c3ccccc23)CC1,inactive
12,CCCCCCC(=O)OC1CC(C)(C)NC(C)(C)C1,inactive
13,OC[C@H]1O[C@@H](n2cnc3c(NC4CCCC4)ncnc32)[C@H](O)C1O (stereo not given in full),inactive
14,CCOC(=O)C1=C(O)C(=O)N(Cc2ccccc2)C1,inactive
15,NC(CCCP(=O)(O)O)C(=O)O (stereo not given),inactive
16,CCn1c(=O)[nH]c2cc(Cl)c(Cl)cc21,inactive
17,COc1ccccc1CN[C@@H]1CCCN[C@@H]1c1ccccc1,inactive
18,CCCn1c(=O)c2c(ncn2C)n(CCC)c1=O,inactive
19,CN1CCc2cc(NC(=O)Nc3cccnc3)ccc21,inactive
20,O=C1NC(O)=NC1(c1ccccc1)c1ccccc1,inactive

row,SMILES,Potency
1,O=C(O)C1CCNCC1,inactive
2,CC1(C)CCC2=C(O1)c1ccccc1C(=O)C2=O,16.8 µM (active)
3,O=[N+]([O-])c1cccc2c(Br)[nH]nc12,inactive
4,NCCCCN=C(N)N,inactive
5,NCCC1CCCC(CCN)N1 (stereo not given),inactive
6,C=C1C[C@@]23CC[C@H]4[C@@](C)(CCC[C@@]4(C)C(=O)OC4OC(CO)C(O)C(O)C4O)[C@@H]2CC[C@]1(OC1OC(CO)C(O)C(O)C1OC1OC(CO)C(O)C(O)C1O)C3 (stereo not given in full),inactive
7,CCc1ccc2c(-c3cccc(Cl)c3)nc(=O)n(CC)c2n1,inactive
8,CC1CC2C3CCC4=CC(=O)C=C[C@]4(C)[C@@]3(F)[C@@H](O)C[C@]2(C)[C@@]1(O)C(=O)CO (stereo not given in full),inactive
9,CCOC(=O)C(C)Oc1cccc2c(=O)n(CC(=O)Nc3ccc4c(c3)OCCO4)ccc12 (stereo not given),inactive
10,N[C@H]1CONC1=O,inactive
11,CNCCNS(=O)(=O)c1cccc2cnccc12,inactive
12,NC[C@@H]1O[C@H](c2ccccc2)Cc2c1ccc(O)c2O,inactive
13,NC(N)=NCc1cccc(I)c1,inactive
14,N=C(N)SCCc1cnc[nH]1,inactive
15,C[C@@H](CN1CCC(Cc2ccccc2)CC1)[C@@H](O)c1ccc(O)cc1,inactive
16,Nc1nc(Nc2ccccc2)nc2c1ncn2[C@@H]1O[C@H](CO)C(O)[C@H]1O (stereo not given in full),inactive
17,NC(N)=[N+]1CCc2ccccc2C1,inactive
18,O=C(O)c1cc2cc(Cc3cccnc3)ccc2o1,inactive
19,NCCCCNCCCN,inactive
20,Cc1ccc(O)c(N=Nc2ccccc2)n1,inactive
